# Experimental data published in PubChem BioAssay AID463173 (ICCB-Longwood Screening Facility, Harvard Medical School, 2010).
# Hit rate of the full screen: of about 52,000 compounds, about 1,700 (3.3%) were called active. Only a selection was taken, and actives are over-represented in it overall. Values without a mark were called inactive. Rule as the data show it: active = survival mostly below about 52% (no sharp cut-off); inactive = mostly above about 56%.
# Tested on: Wild type
# Assay: S. aureus survival, RN4220 and DeltatarO strains – OD600, teichoic acid synthesis inhibitors, primary screen (AID 463173)
# Settings: S. aureus RN4220 wild type/DeltatarO growth, OD600, 18 h, active compounds read low, screened at 18.75 µg/mL (by protocol)
row,Compound,survival
1,CCN(CC)C(=O)c1sc2c(c1C)c(=O)n(-c1ccc(C)c(C)c1)c(=O)n2Cc1cc(=O)n2c(C)cccc2n1,22%
2,O=C(CCC(=O)N1CC2CCCN2c2ccccc21)NCc1cccc(Cl)c1 (configuration not stated),10% (active)
3,CCN(CC)CCNC(=O)c1ccc2c(c1)sc1nc(-c3ccc(F)cc3)cn12,27%
4,CC1=CC(C)(C)Nc2ccc(OC(=O)c3ccco3)cc21,125%
5,Cc1cc(N2CCCC(O)C2)n2nc(C)c(-c3ccc(F)cc3)c2n1 (configuration not stated),120%
6,Cc1cc(=O)n(Cc2cccc(Cl)c2)c2c1c(C)nn2C,66%
7,Cc1ccc(C)c(N2CCN(C(=O)C3CCN(S(=O)(=O)c4cn(C)cn4)CC3)CC2)c1,75%
8,CCOc1ccc(NC(=O)c2ccc(F)c(S(=O)(=O)N(CC)Cc3ccccc3)c2)cc1,77%
9,CCN(C(=O)Cn1c(=O)oc2cc(Cl)ccc21)c1cccc(C(F)(F)F)c1,83%
10,COc1cccc(/C=C/c2nc(C#N)c(N3CCCCC3)o2)c1,67%
11,Cc1ccc(Cn2nnc3sc4c(c3c2=O)CCC(C)C4)cc1 (configuration not stated),60%
12,CCc1ccc(-c2cc(C)no2)cc1S(=O)(=O)Nc1ccc(Cl)cn1,-1% (active)
13,Cc1ccc2nc(-c3ccccn3)c(Nc3ccccc3C)n2c1,18% (active)
14,COC(=O)c1ccc(NC(=O)C(C)N2Cc3ccccc3C2=O)cc1 (configuration not stated),53%
15,COc1cc(Cn2c(=O)oc3ccc(C)cc32)ccc1OCCC(C)C,-7% (active)
16,COc1ccc(-c2oc3ncn4nc(COc5cccc(C)c5C)nc4c3c2-c2ccc(OC)cc2)cc1,77%
17,CCN(CC)S(=O)(=O)c1ccc(C(=O)N2CC(=O)Nc3ccc(F)cc3C2c2ccccc2)cc1 (configuration not stated),81%
18,Cc1ccc(CNC(=O)c2ccc3c(O)c(S(=O)(=O)c4ccccc4)c(=O)[nH]c3c2)cc1,83%
19,CCN(CCCNC(=O)CN1N=C(c2ccccc2)CCC1=O)c1cccc(C)c1,136%
20,Cc1cccc(NC(=O)c2c(C)oc3ncn(CC(C)C)c(=O)c23)n1,71%
21,O=C(NC1CC2CCCC(C1)N2CC(=O)N1CCCc2ccccc21)c1ccccc1 (configuration not stated),97%
22,Cc1cccc(Cn2nnc3c(=O)[nH]c(C4CCN(C(=O)c5ccc(F)cc5)CC4)nc32)c1,29%

row,Compound,survival
1,CCOc1ccc(S(=O)(=O)NCC(c2ccco2)S(=O)(=O)c2ccc(F)cc2)cc1 (configuration not stated),90%
2,Cc1ccc(C2C(C(=O)/C=C/c3ccccc3)=C(O)C(=O)N2CCO)cc1 (configuration not stated),99%
3,Cc1ccc(C(=O)c2sc(Nc3ccc(F)cc3)c(C#N)c2N)cc1,108%
4,Cc1ccc([N+](=O)[O-])cc1NC(=O)CN(c1ccccc1)S(=O)(=O)N(C)C,69%
5,CC(=O)c1ccc(S(=O)(=O)Nc2ccc(-c3cn4c(C)csc4n3)cc2)cc1,-6% (active)
6,CCOc1ccc(C(=O)Nc2ccc(-n3nncc3-c3ccccc3)cc2)cc1OCC,135%
7,CCN(C(=O)CSc1nc2ccccc2nc1Cc1ccc(F)cc1)c1cccc(C)c1,88%
8,CN(C)c1ccc(Nc2ncnc3sc4c(c23)CCCC4)cc1,124%
9,COc1cccc(NC(=O)CSc2nnc(-c3cccc(OC)c3)o2)c1,90%
10,Cc1nn(C(=O)c2ccccc2)c(C)c1Sc1ccc(Cl)cc1,6% (active)
11,Cc1ccc(Nc2c(-c3ccccn3)nc3ccc(Br)cn23)cc1,60%
12,CC1CCN(C(=O)c2c(NC(=O)c3ccccc3Cl)sc3c2CCC(C(C)(C)C)C3)CC1 (configuration not stated),2% (active)
13,COc1ccc(Nc2nc(N)nc(CSc3nc4ccccc4s3)n2)cc1,35%
14,O=C(NCc1cccnc1)c1cn(C2CC2)c2cc(N3CCN(C(=O)c4cccc(Cl)c4)CC3)c(F)cc2c1=O,0% (active)
15,O=C(C1CCN(c2ncnc3c2nc2n3CCCCC2)CC1)N1CCN(c2ccccc2)CC1,71%
16,COc1ccc(CN2C(=O)N(c3ccc(F)cc3)C(=O)C2CC(=O)Nc2ccccc2)cc1 (configuration not stated),79%
17,CNC(=O)c1c(NC(=O)c2ccc(S(=O)(=O)N3CCC(C)CC3)cc2)sc2c1CCC2,129%
18,Cc1ccc(NC(=O)Cn2c(=O)ccc3cc(S(=O)(=O)N4CCCC4)ccc32)cc1N(C)C,0% (active)
19,COc1ccc(-c2nc3cc(C(C)C)ccc3o2)cc1NC(=O)COc1ccc(C)cc1C,59%
20,O=C(Nc1ccc(OC(F)(F)F)cc1)NC1COc2ccccc2C1 (configuration not stated),-3% (active)
21,CC(C)OCCCNc1ncnc2sc3c(c12)CCCC3,79%
22,CC(=O)Nc1ccc(NC(=O)Cn2c(=O)ccc3cc(S(=O)(=O)N4CCC(C)CC4)ccc32)cc1,91%

row,Compound,survival
1,Cn1c(=O)c2c(-c3ccccc3)n3c(c2n(C)c1=O)C(c1ccccc1[N+](=O)[O-])Nc1ccccc1-3 (configuration not stated),76%
2,CCc1nnc(SCc2ccc(F)cc2Cl)c2cc3sc(C)cc3n12,96%
3,CCNc1nc(NC(N)=S)nc(NC(C)(C)C)n1,112%
4,CCN(CC)C(=O)Cn1c(=O)n(-c2ccc(Cl)cc2)c(=O)c2c3c(sc21)CCC3,73%
5,COC(=O)c1cc(-c2ccc(C)cc2)c2c(=O)n(C)c(=O)n(C)c2n1,105%
6,O=C(CCn1cnc2onc(-c3ccc(F)cc3)c2c1=O)N1CCN(c2ccc(F)cc2)CC1,98%
7,CCC(=O)N1CCN(C(=O)CC)C1c1ccccc1,99%
8,CCCCN1C(=O)c2[nH]nc(-c3ccccc3O)c2C1c1cc(Br)c(O)c(OC)c1 (configuration not stated),10% (active)
9,COc1ccccc1NC(=O)N1c2ccccc2Sc2ccccc21,-1% (active)
10,O=C(NCC12CC3CC(CC(C3)C1)C2)c1cc2nc(-c3ccc(Cl)cc3)cc(C(F)(F)F)n2n1,60%
11,Cc1ccc(CN2CCC(CNC(=O)Nc3cccc(Cl)c3C)C2)cc1 (configuration not stated),88%
12,O=C(CCn1ccc2cc(S(=O)(=O)N3CCCC3)ccc21)NCc1ccccc1Cl,14% (active)
13,CC(Nc1ccc(-c2nc(-c3ccncc3)no2)cc1[N+](=O)[O-])c1ccccc1 (configuration not stated),87%
14,Cc1ccc(-c2cn3c(n2)sc2cc(C(=O)NCCCN4CCCCC4)ccc23)cc1,-1% (active)
15,CCOC(=O)c1c(NC(=O)/C=C/c2ccc(OCC)cc2)sc2c1CCCC2,78%
16,COc1ccccc1-c1ncnn1-c1sc2c(c1C#N)CCCCC2,1% (active)
17,Cc1cccc(Cn2c(=O)n(CCc3ccccc3)c(=O)c3c(C)c(C)sc32)c1,90%
18,CCn1cc2nc(SCc3cccc(C(F)(F)F)c3)n(Cc3ccc(OC)cc3)c(=O)c2n1,71%
19,Cc1ccc(-n2nc(C)c(C(=O)NCCCN3CCN(c4cccc(Cl)c4)CC3)c2-n2cccc2)cc1,-2% (active)
20,Cc1ccc(S(=O)(=O)c2nc(-c3ccccc3Cl)oc2N2CCCCCC2)cc1,20%
21,CCOC(=O)c1c(NC(=O)c2ccc(C)cc2)sc2c1CCCCC2,-1% (active)
22,CCC(=O)N1CCc2cc(Br)cc(S(=O)(=O)N3CCC(C(=O)Nc4ccccc4CC)CC3)c21,89%

row,Compound,survival
1,O=C(CSc1ncc2c(n1)-c1ccccc1N(Cc1ccc(F)cc1)S2(=O)=O)NCc1ccccc1,76%
2,Cc1cccc(C)c1Nc1c(-c2ccccc2Cl)nc2cnccn12,123%
3,COc1ccc(NC(c2ccc(F)cc2)c2nnc(-c3ccccc3Cl)o2)cc1Cl (configuration not stated),88%
4,CCc1nn(CC(=O)Nc2ccc(NC(C)=O)cc2)c(=O)c2cc3sccc3n12,86%
5,CCOc1ccccc1NC(=O)CN(c1cc(C)cc(C)c1)S(=O)(=O)c1c(C)nn(C)c1C,69%
6,CCCn1c2ccccc2c2cnn(CC(=O)NCC3CCN(Cc4ccc(F)cc4)CC3)c(=O)c21,74%
7,Cc1ccccc1-c1nnc(CN2CCN(c3cc(Cl)ccc3C)CC2)o1,86%
8,CC(C)(C)c1ccc(S(=O)(=O)Nc2ccc(O)c(Sc3nc4ccccc4s3)c2)cc1,3% (active)
9,Cc1cc(Cl)ccc1NS(=O)(=O)c1c(C(=O)N2CCCCCC2)c(C)n(C)c1C,77%
10,O=S(=O)(c1ccc(-c2csc(=Nc3ccc(OC(F)(F)Cl)cc3)n2CCCO)cc1)N1CCCC1,132%
11,N#CC(C#N)=C(N)/C(C#N)=C\c1ccc(-c2ccccc2)o1,129%
12,CCCC(=O)NCCc1nc2ccccc2n1Cc1c(F)cccc1Cl,66%
13,Cc1cccc(C(=O)Nc2ccccc2-c2nc(-c3ccccc3)no2)c1,86%
14,COc1cc(CN(CC2CCCO2)C(=O)c2ccc(F)cc2)cc(OC)c1OC (configuration not stated),86%
15,Cc1ccc(OCC(=O)Nc2ccc(C(=O)OCc3cc(=O)n4nc(C5CC5)sc4n3)cc2)cc1,81%
16,O=C(Nc1ccc(Cl)cc1)c1ccc2oc(=O)n(Cc3ccccc3)c2c1,63%
17,Cc1ccnc(NS(=O)(=O)c2cc(-c3cc(C)no3)ccc2C)c1,78%
18,CCCCc1nc2ccccc2c(C(=O)O)c1C,106%
19,CCOc1ccc(Cn2c(=O)sc3ccccc32)cc1,72%
20,Cc1ccc(CNC(=O)CSc2c3c(nc4cc(Cl)ccc24)CCCC3)cc1,83%
21,N#Cc1c(-n2ncnc2-c2cccc(Cl)c2)sc2c1CCCCC2,58%
